Experimental data taken from PubChem BioAssay (NCI).
Values joined by “and” are separate entries in the source; they are usually repeats but may differ in a detail not shown here. Equal entries are not always repeated. This is part of a sample that, as a whole, favours compounds with a hit. Of some 83,000 tested, about 20% had one in any assay.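 Step 1: grow cells in 96-well plates. Step 2: add test compound at a single concentration. Step 3: incubate 48 h. Step 4: record percent growth.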 Unmarked numbers belong to inactive results. Active and inactive are the calls of the source. How the source made its calls: active means growth percent below 10; inactive means the rest.

Tested on: MDA-MB-468 breast
Assay: NCI-60 one-dose screen, 48 h (100 = growth as untreated, 0 = no growth, -100 = all killed)
Settings: 10 µM unless noted

Structure (SMILES) | growth
COc1ccc(Nc2nc(N)nc3c(=O)[nH]ccc23)cc1 | 118%
COc1cc(/C=C/c2nc(Nc3ccc(S(=O)(=O)Nc4cc(C)on4)cc3)c3ccccc3n2)ccc1O | -7.09% (active)
O=C(/C=C/c1cccs1)c1ccc(Cl)nc1 | 103%
Cc1ccc(Nc2cc(=S)nc(N)[nH]2)cc1C | 84.8%
O=c1cc(-c2ccc3c(c2)OCCO3)oc2cc(Cl)ccc12 | 66.4%
Cc1ccc2[nH]c(=O)c3c(c2c1)OC(N)=C(C#N)C31c2cc(Br)ccc2-c2ccc(Br)cc21 | 55.4%
CC(=O)Nc1cccc(-c2ccc3c(c2)NC(=O)/C3=C\c2ccc[nH]2)c1 | 21.1%
CCCOc1ccc2nc(NC(=O)OC)[nH]c2c1 | -3.99% (active)
CC(C)CC1NC(C)(C)CO1 (stereo not given) | 108%
CC(C)(O)CCl | 103%
O=C(O)c1cc(=O)[nH]c(=O)[nH]1 | 97.9% and 80.6%
CCCCCN(CCCCC)CC(O)c1cc(C)c2ccc3cc(C(C)C)ccc3c2c1 (stereo not given) | -71.1% (active)
O=C1OCC2=C1C(c1cccc(C(F)(F)F)c1)c1cc3c(cc1N2CCO)OCCO3 (stereo not given) | 13.5%
CC(=O)c1c(O)cc2c3c1OC(C)(C)C1CCC(C)(CC31)O2 (stereo not given) | 85.9%
O=C1C(c2c(O)[nH]c3ncccc23)=Nc2ccccc21 | 42.6%
Fc1ccc(CNc2c3ccccc3nc3ccccc23)cc1 | 11.5%
C/C(=C\c1ccc2ccccc2c1)[N+](=O)[O-] | -22.8% (active)
CN(C)CCNC(=O)c1cccc(-c2cnc3ccc(-c4ccc5c(c4)OCO5)nn23)c1 | 66.9%
O=C(CN1CCOCC1)NNc1ncnc2ccccc12 | 55.9%
CC(=O)n1c2ccccc2c2ccccc21 | 105%

Structure (SMILES) | growth
CCOC(=O)c1cc(C(=O)c2cc(OC)c(OC)c(OC)c2)n2c1ccc1c3cccnc3ccc12 | 61.5%
COCCNC(C(=O)c1ccccc1)c1ccccc1 (stereo not given) | 90.8%
NS(=O)(=O)c1cc(Br)c2c(c1)S(=O)(=O)NCN2 | 126%
O=C(O)C(=O)O | 94.8%
COc1ccc(Oc2c(I)cc(CC(NC(C)=O)C(=O)O)cc2I)cc1 (stereo not given) | 75.8%
Nc1nonc1-c1nc2ccccc2n1CC(=O)Nc1ccc2c(c1)COC2=O | 26.2%
COc1ccc(/C=N\NC(=O)CN2CCN(c3cc4c(cc3F)c(=O)c(C(=O)N/N=C/c3ccc(OC)cc3)cn4C3CC3)CC2)cc1 | 84.3%
CCN(CCCCCCCCCCN1CC(=O)N(CCCCCCCCCCN(CC)Cc2ccccc2OC)CC1=O)Cc1ccccc1OC | -87.8% (active)
CCC(O)C(C)(C)C (stereo not given) | 115%
CCC/C(=N/NC(N)=O)c1ccco1 | 102%
Cc1ccc(/C=N/NC(N)=S)s1 | 101%
C[C@@H](Oc1cc(-c2cnn(C3CC4(CNC4)C3)c2)cnc1N)c1c(Cl)ccc(F)c1Cl | 20.5%
Cc1cc(C(=O)O)c(C)cc1C(=O)O | 96.6%
O=c1cc(-c2nccc3c2[nH]c2ccccc23)c2cc(Cl)ccc2o1 | 2.37% (active)
CCCCN(CCCC)CCC(O)c1cc2ccc(C(F)(F)F)cc2c2cc(C(F)(F)F)ccc12 (stereo not given) | 39.6%
Cc1ccc(C)n1-c1ccccc1-n1c(C)ccc1C | 104%
CC1CCCCC[N+]12CCCC2 (stereo not given) | 99.4%
OC[C@@H](O)C(O[C@@H]1O[C@H](CO)[C@H](O)[C@H](O)[C@H]1O)[C@H](O)[C@@H](O)CO (stereo not given in full) | 94.7%
COCCOCCCl | 102%
Nc1ccc(S(=O)(=O)Nc2ccnn2-c2ccccc2)cc1 | 107%
